Laboratory results published in PubChem BioAssay AID463173 (ICCB-Longwood Screening Facility, Harvard Medical School, 2010).
The whole screen tested about 52,000 compounds, of which about 1,700 (3.3%) were called active. Only a selection was taken, and actives are over-represented in it overall. A number with no mark means an inactive call. No stated cut-off is given here; in the data, active means survival mostly below about 52% (no sharp cut-off); inactive means mostly above about 56%.

tested on: Wild type; assay: S. aureus survival, RN4220 and DeltatarO strains – OD600, teichoic acid synthesis inhibitors, primary screen (AID 463173); details: S. aureus RN4220 wild type/DeltatarO growth, OD600, 18 h, stronger effect = lower value, screened at 18.75 µg/mL (by protocol)

For `CCOc1ccc(C(=O)N(C)CC2COc3ccccc3O2)cc1` (stereo unspecified), which survival is on record?
The survival was 98%.

For `O=C(c1cc2c(Cl)nc3ccccc3c2s1)N1CCCCC1`, which survival is on record?
Its survival is 58%.

For `CCc1ccc(C(=O)c2cn(CC(=O)Nc3ccc(OC)cc3)c3cc4c(cc3c2=O)OCCO4)cc1`, which survival is on record?
Its survival is 89%.

`CCCCN(C)CCCNC(=O)C1CCN(S(=O)(=O)CCC)CC1` was tested. Which survival did it give?
Its survival is 77%.

`CCOC(=O)c1[nH]c2c(c1Cc1ccccc1OC)C(=O)CC(c1ccccc1)C2` (stereo unspecified) was tested. Which survival did it give?
The survival was 126%.

With `CC(=O)c1ccc(C(=O)N(Cc2cccnc2)c2nc3c(C)c(C)ccc3s2)cc1` as the molecule, how does the survival read?
Its survival is -3% (active).

`Cc1cc2c(cc(C(=O)OC(C(=O)NCC3CCCO3)C(C)C)n2C)o1` (stereo unspecified) was tested. Which survival did it give?
The survival was 120%.

How did the survival turn out when `CCn1nc(C)c2c(-c3ccccc3)cc(=O)n(C(C)C(=O)NCc3ccc(C)cc3)c21` (stereo unspecified) was run?
The survival was 127%.

How did the survival turn out when `CCn1nc(-c2ccccc2)c(-c2ccccc2)c(C(=O)Nc2ccc(NC(C)=O)cc2)c1=O` was run?
Its survival is 88%.

Which survival does the source give for `O=c1[nH]c2cc3c(cc2cc1CN(CCN1CCOCC1)C(=S)Nc1ccccc1)OCCO3` here?
Its survival is 109%.

How did the survival turn out when `CCc1cccc(NS(=O)(=O)c2ccc3c(c2)CC(C)N3C(=O)C2CC2)c1` (stereo unspecified) was run?
The survival was 80%.

How did the survival turn out when `Cc1ccc(C)c(CNC(=O)c2ccc3c(c2)nc2n3CCOC2)c1` was run?
The survival was 63%.

How did the survival turn out when `Cc1ccc(S(=O)(=O)C2(C(=O)Nc3ccc(Cl)c(C(F)(F)F)c3)CC2)cc1` was run?
The survival was 41% (active).

How did the survival turn out when `CCCCCCSc1nc(N)c2c3c(sc2n1)CCCC3C` (stereo unspecified) was run?
The survival was -2% (active).

For `CC(C)(C)OC(=O)N1CCC(c2c(C(=O)NCc3ccco3)cnn2-c2ccccc2)CC1`, which survival is on record?
Its survival is 75%.

For `O=C(Nc1ccc(N2CCOCC2)c(C(=O)O)c1)c1ccc(Br)cc1`, which survival is on record?
Its survival is 0% (active).

Which survival does the source give for `CCc1ccc(-n2nc(C)c3c(C(=O)Nc4ccc(Cl)cc4)cc(C)nc32)cc1` here?
The survival was 53%.

How did the survival turn out when `Cc1cc(Cl)ccc1NC(=O)Cn1nc(C)c2c(C)n(-c3ccccc3)nc2c1=O` was run?
Its survival is 45%.

For `Cc1ccc(S(=O)(=O)N2CCN(Cc3cc(=O)n4nc(-c5ccccc5Cl)sc4n3)CC2)cc1`, which survival is on record?
Its survival is 64%.

`CN(C)N1C(=O)CC(N2CCCC2)C1=O` (stereo unspecified) was tested. Which survival did it give?
Its survival is 101%.

`O=S(=O)(NCCc1csc2nc(-c3ccccc3)nn12)c1cccs1` was tested. Which survival did it give?
Its survival is 81%.

How did the survival turn out when `COc1ccc(CNC(=O)c2cc3sccc3n2CC(=O)c2ccccc2)cc1` was run?
The survival was 110%.

`CCc1ccc(O)c(C(=O)c2cnc3cc(-c4ccc(C)cc4)nn3c2)c1` was tested. Which survival did it give?
Its survival is 66%.

For `Cc1cccc(NC(=O)c2c(NC(=O)c3ccccc3)sc3c2CCC3)c1`, which survival is on record?
The survival was 80%.

How did the survival turn out when `Cc1ccc(N2CCN(S(=O)(=O)c3ccc(-n4cnnn4)cc3)CC2)c(C)c1` was run?
Its survival is 97%.

Which survival does the source give for `Cc1cc(C)n(-c2nnc(Nc3ccc(C(C)C)cc3)c3ccccc23)n1` here?
Its survival is 74%.

Which survival does the source give for `FC(F)(F)c1cccc(Nc2nc3nonc3nc2Nc2ccc(Cl)cc2)c1` here?
Its survival is -3% (active).

How did the survival turn out when `CCOC(=O)C1=C(C)NC(=O)NC1c1c(O)ccc2ccccc12` (stereo unspecified) was run?
Its survival is 111%.

With `CCOc1ccc(C(C)N)cc1` (stereo unspecified) as the molecule, how does the survival read?
Its survival is 102%.

For `Fc1ccc(NCc2ccccc2-c2nnc(-c3ccccc3Cl)o2)cc1`, which survival is on record?
Its survival is 89%.

`Cc1[nH]c2ccccc2c1C1(O)C(=O)N(Cc2ccccc2)c2ccc(Br)cc21` (stereo unspecified) was tested. Which survival did it give?
The survival was 14% (active).

Which survival does the source give for `Cc1ccccc1NC(=O)c1ccc(F)c(S(=O)(=O)N(C)Cc2ccccc2)c1` here?
The survival was 66%.

For `C=Cc1ccc(Cn2c(=O)n(-c3cccc(Cl)c3)c(=O)c3c4c(sc32)CN(C(C)=O)CC4)cc1`, which survival is on record?
Its survival is 81%.

How did the survival turn out when `CCOc1ccc(Nc2c(S(=O)(=O)c3ccccc3)cnc3ccc(F)cc23)cc1` was run?
The survival was 61%.

How did the survival turn out when `Cc1ccc(NC(=O)Cn2ccn(-c3ccc(F)c(F)c3)c(=O)c2=O)cc1C` was run?
The survival was 78%.

`CCN(C(=O)CSc1nc2ccccc2n1CC(=O)Nc1cccc(C#N)c1)c1ccccc1` was tested. Which survival did it give?
The survival was 124%.

Which survival does the source give for `Cc1oc(-c2cccc(Cl)c2)nc1CN1CCC(C(=O)NCCc2ccc(Cl)cc2)CC1` here?
The survival was 88%.

`Cc1ccc(NC(=O)N2CCN(C(=O)c3nsc4ccccc34)CC2)cc1C` was tested. Which survival did it give?
Its survival is -6% (active).

`CCOC(=O)N1CCC(NC(=O)c2cnn(-c3ccc(F)cc3F)c2C2CCN(C(=O)OC(C)(C)C)CC2)CC1` was tested. Which survival did it give?
The survival was 82%.

How did the survival turn out when `NCC1OCCc2ccccc21` (stereo unspecified) was run?
The survival was 114%.

`O=C(CSc1nc2ccsc2c(=O)n1-c1ccc(Br)cc1)NCc1ccc(Cl)cc1` was tested. Which survival did it give?
Its survival is 81%.

With `COc1ccc2c(c1)c1c(c(=O)n(-c3ccc(C)cc3)c(=O)n1CC(=O)Nc1cc(C)ccc1C)n2C` as the molecule, how does the survival read?
Its survival is 115%.

With `CCN(C(=O)CSc1nc2ccccc2n1CC(=O)Nc1ccccc1C)c1ccccc1` as the molecule, how does the survival read?
The survival was -6% (active).

Which survival does the source give for `COc1ccccc1CNC(=O)CCC1N=C2c3ccccc3N=C(SCc3ccc(C)cc3)N2C1=O` (stereo unspecified) here?
The survival was 118%.

With `Cc1ccc(-c2nc(CN(C)C)cc(CN(C)C)c2O)cc1` as the molecule, how does the survival read?
The survival was 121%.

How did the survival turn out when `COc1cc(Cl)c(C)cc1NC(=O)c1cnc2c(-c3cccc(C)c3)c(C)nn2c1C` was run?
Its survival is 14% (active).

How did the survival turn out when `CS(=O)(=O)c1cccc(S(=O)(=O)c2cccc(S(C)(=O)=O)c2)c1` was run?
Its survival is 86%.

With `CCc1nnc(SCc2cccc(Cl)c2)c2cc3sccc3n12` as the molecule, how does the survival read?
The survival was 2% (active).

For `O=S(=O)(c1cccc(Cl)c1)c1nnn2c1nc(NCc1ccc3c(c1)OCO3)c1sccc12`, which survival is on record?
Its survival is 80%.

`CC(=O)N1c2ccccc2CC1C(=O)N1CCN(c2ccccc2F)CC1` (stereo unspecified) was tested. Which survival did it give?
The survival was 71%.

For `Cc1ccc(NC(=O)CN2C(=O)c3ccccc3Sc3ccc(C(=O)N4CCCC4)cc32)cc1`, which survival is on record?
Its survival is 64%.

Which survival does the source give for `Cc1oc2ncn(CC(C)C)c(=O)c2c1C(=O)N(CCN(C)C)Cc1ccccc1` here?
The survival was 99%.

Which survival does the source give for `Cc1ccc(C(=O)NCC(c2ccco2)S(=O)(=O)c2ccccc2)cc1C` (stereo unspecified) here?
Its survival is 72%.

`CCOC(=O)c1ccccc1NC(=O)CSc1nc(=O)[nH]c2c1CCC2` was tested. Which survival did it give?
Its survival is 77%.

Which survival does the source give for `CCCCN(C)C(=O)Cn1c(SCC(=O)Nc2ccc(C)c(C)c2)nc2ccccc21` here?
The survival was 14% (active).

For `CCOc1ccc(NS(=O)(=O)c2ccc3[nH]cc(C(=O)NC4CCCC4)c(=O)c3c2)cc1`, which survival is on record?
The survival was 55%.
